GPR151 ag = activates the human receptor GPR151 | Q8TDV0 | PathHunter beta-arrestin GPR151 cells, luminescence | activation, % at 11.2 µM | actives 1% (n = 650,000) | AID 1508602; in the data active = activation above about 4.9%;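 note: 0% = median of compound wells and 100% = cells with positive control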
FBW7 act = activators of human E3 ligase FBW7. AlphaScreen FBW7–phospho-cyclin E peptide binding, activator screen. normalized activity (activation), % at 26.1 µM. actives 0.13% (n = 650,000). AID 1259310; in the data active = normalized activity above about 1.9%;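 note: purified mutant Fbw7 with reduced substrate affinity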
TEAD-YAP block = TEAD-YAP interaction inhibition. HEK-TIYL cells, TEAD-Gal4/YAP UAS-luciferase luminescence. inhibition, % at 9.12 µM. actives 1.4% (n = 640,000); in the data active = inhibition above about 32%;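 note: 0% = median of test compound wells and 100% = reference inhibitor wells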
MITF inh = human MITF inhibition, primary screen; O75030; AlphaScreen MITF homodimerization, bead proximity signal; inhibition, % at 2.6 µM; actives 0.91% (n = 650,000); in the data active = inhibition above about 50%;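 note: 0% = vehicle wells with protein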
GPR151 confirm = human GPR151 activation, confirmation screen; GPR151 PathHunter beta-arrestin cells, luminescence, 90 min; % of EA-reagent control over plate median; activation, % at 11.2 µM; AID 1508609; shares compounds with GPR151 ag; 6,700 tested, under 10 active;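 active = mean percent activation across replicates above the confirmation screen cutoff of 4.91%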
GPR119 ag = activates human GPR119 in a GPR151 counter-screen; actives 0.3% (n = 6,700); GPR119 PathHunter beta-arrestin cells, luminescence, 90 min; 0 = compound-well median, 100 = enzyme-acceptor control; shares compounds with GPR151 ag; activation, % at 11.2 µM;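 active = mean percent activation in the counterscreen above 29.09%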;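 note: counterscreen on off-target GPR119 to flag nonselective hits from the GPR151 activator screen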
Target sequence (Q8TDV5 whole entry, looked up): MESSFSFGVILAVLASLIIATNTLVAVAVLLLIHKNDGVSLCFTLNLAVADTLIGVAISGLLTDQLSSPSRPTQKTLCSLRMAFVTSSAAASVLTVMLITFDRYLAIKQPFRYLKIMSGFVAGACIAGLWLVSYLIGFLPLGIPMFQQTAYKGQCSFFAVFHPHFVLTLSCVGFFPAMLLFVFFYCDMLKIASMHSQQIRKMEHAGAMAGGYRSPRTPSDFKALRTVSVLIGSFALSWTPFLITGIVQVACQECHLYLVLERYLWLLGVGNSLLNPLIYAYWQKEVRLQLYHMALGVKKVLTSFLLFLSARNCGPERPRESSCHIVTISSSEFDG
Active calls of the source: *; i = inactive; . = not tested or not shown. Hits are enriched below; roughly 3.5% of the tested compounds scored in any of these assays.

SMILES | GPR151 ag | FBW7 act | TEAD-YAP block | MITF inh | GPR151 confirm | GPR119 ag
COc1ccc(N2CCN(CC(O)COC(C)(C)C)CC2)cc1 (stereo not drawn) | 0.2 | 0.1 | -6.1 | 45.8 | . | .
CN(C)CCN(C(=O)CCl)C1CCS(=O)(=O)C1 (stereo not drawn) | -0.2 | 0.5 | 8.9 | 18.3 | . | .
CC(C)n1cnc2c(Nc3ccccc3)nc(N3CCN(Cc4ccc5c(c4)OCO5)CC3)nc21 | 1.1 | -0.1 | 7.2 | 4.5 | . | .
COc1ccccc1NC(=O)c1cc2ccccc2oc1=Nc1ccc(Cl)cc1Cl | 9.2* | -0.2 | -19.2 | -1.8 | 0.4 | 9.1
CCN(CC)S(=O)(=O)c1cccc(C(=O)Nc2cccc(NC(=O)c3cccc(S(=O)(=O)N(CC)CC)c3)n2)c1 | 0.4 | 0.0 | 12.0 | 2.4 | . | .
Cc1ccc(CC(=O)Nc2nc3c(s2)CCCC3)cc1 | -0.5 | 0.0 | 26.2 | -9.1 | . | .
CCC(=O)Oc1ccc2c(-c3cc4ccccc4oc3=O)cc(=O)oc2c1 | 5.4* | -0.2 | -7.4 | -9.6 | 0.3 | 10.0
COC(=O)c1ccc(NC(=O)C2CC(=O)N(Cc3ccccc3)C(=Nc3ccc(Cl)cc3)S2)cc1 (stereo not drawn) | 1.0 | -0.2 | -6.9 | -8.2 | . | .
Cc1ccc(NC(=O)Cn2cnc3sc(C(=O)Nc4ccccc4)c(C)c3c2=O)cc1 | 8.9* | 0.6 | 11.2 | 6.0 | 0.4 | 2.0
O=C(CN(Cc1ccc(Br)cc1)S(=O)(=O)c1ccccc1)Nc1ccc2c(c1)OCO2 | -0.6 | -0.2 | -10.7 | -8.2 | . | .
Cc1nc(C)n(-c2ccc(Nc3nccc(-c4cc(F)cc(-c5cn[nH]c5)c4)n3)cc2)n1 | 0.6 | -0.2 | -3.6 | 6.6 | . | .
O=C(CC1C(=O)NCCN1Cc1ccc2ccccc2c1)NC1CCCCCC1 (stereo not drawn) | 9.5* | -0.1 | -2.0 | -2.5 | -1.6 | -19.4
COc1cc(C(=O)/C=C/Nc2ccc(O)cc2C)cc(OC)c1OC | -0.2 | 0.1 | 24.5 | 3.0 | . | .
Cc1ccc(C(=O)Nc2ccc3oc(-c4ccncc4)nc3c2)cc1C | 4.9* | 0.1 | 0.2 | -2.3 | 1.0 | 16.0
NC(=S)N/N=C/c1cccc(/C=N/NC(N)=S)c1 | 0.0 | -0.1 | 2.0 | 8.9 | . | .
CN(C)CCOc1cc(-c2cn[nH]c2)ccc1NC(=O)C(O)c1ccc(F)cc1 (stereo not drawn) | -0.9 | -0.1 | -2.2 | 6.7 | . | .
COc1ccccc1-c1nnc(NC(=O)c2ccc([N+](=O)[O-])s2)o1 | 14.6* | 0.1 | 0.2 | 5.8 | 0.7 | 8.9
CC1CCN(Cc2nnnn2CCCC(=O)NCCSc2nccn2C)CC1 | 0.8 | -0.1 | -0.8 | -1.5 | . | .
O=C(C1CCC(CNc2c(N3CCCC3)c(=O)c2=O)CC1)N1CCc2ccccc21 (stereo not drawn) | 5.3* | -0.1 | -1.0 | 11.3 | -1.4 | -15.1
O=P(CCCO)(c1ccccc1)c1ccccc1 | 10.3* | 0.0 | -2.8 | 29.8 | 0.6 | 15.2
C=CCNC(=O)C(=O)NCC1OCCCN1S(=O)(=O)c1ccc(F)cc1C (stereo not drawn) | 7.3* | 0.0 | -2.8 | -0.3 | 0.4 | -6.3
CCCn1c(=O)c2c(nc3n(-c4ccc(C(=O)OCC)cc4)c(C)cn23)n(C)c1=O | 0.0 | -0.5 | -3.8 | 8.5 | . | .
CCc1ccc(OCC(=O)NCc2ccccc2OC)cc1 | 5.1* | 0.3 | 3.4 | 8.0 | -0.5 | -5.2
Cc1ccc(CNCc2ccco2)cc1 | 7.0* | -0.4 | -0.1 | 23.7 | 0.9 | 8.2
NC(=O)c1cc2cc(Br)ccc2oc1=Nc1ccc(F)cc1F | 6.9* | 0.2 | 3.0 | 5.5 | 0.9 | 11.2
SMILES | GPR151 ag | FBW7 act | TEAD-YAP block | MITF inh | GPR151 confirm | GPR119 ag
OCCNc1nc(Nc2ccccc2)nc2c1ncn2-c1ccsc1 | 5.1* | 0.0 | 58.8* | 13.2 | -0.3 | -7.7
CCCCNc1nc(SCC(=O)c2ccc(O)c(O)c2)nc2ccccc12 | 5.6* | -0.4 | 2.7 | 55.9* | 0.6 | 11.9
O=C1c2cccc3cccc(c23)C(=O)N1CCCN(C(=O)c1ccccc1Cl)c1ccc(Oc2ccccc2)cc1 | 0.1 | 0.0 | 9.9 | -6.5 | . | .
COc1ccc2ccc(OC)c(/C=C3\NC(=O)N(Cc4ccc(Cl)cc4)C3=O)c2c1 | 4.9* | 0.1 | -0.3 | 7.1 | 0.1 | 6.0
O=C(CCn1nc(-c2ccccc2)c2ccccc2c1=O)NCc1ccccc1 | 18.4* | -0.1 | -6.6 | 2.7 | 0.7 | -0.9
COc1cc2c(cc1OC)C1(CCC(O)CC1)CN(C)C2 (stereo not drawn) | 2.1 | -0.1 | 8.8 | -2.7 | . | .
Nc1nn(-c2ccccc2)c2ccc([N+](=O)[O-])cc12 | -8.1 | -0.1 | -24.4 | 10.1 | . | .
Cc1nn(C)c(C)c1-c1nc(NCCO)c2ncn(-c3ccccc3)c2n1 | 5.2* | 0.0 | 28.7 | 2.9 | 0.8 | -3.3
CN1CCCN(c2nc3nonc3nc2NCc2ccccc2)CC1 | -1.1 | -0.1 | -3.3 | -11.9 | . | .
CC(C)NC(=O)c1cc(=O)[nH]c2ccc(S(=O)(=O)N3CCCC3)cc12 | 6.3* | 0.7 | 9.1 | 13.2 | -0.2 | -0.6
